Drawing on PubChem BioAssay (Tox21), this text covers Potency for 39 compounds.

Values joined by “and” are separate entries in the source; they are usually repeats but may differ in a detail not shown here. Equal values may be shown once. Inconclusive results are not listed. Where a call stands in place of a potency, no number is given. Active and inactive are the calls of the source. Calls follow the shape of the dose curve; as a rule, active = well fitted curve in the direction sought with a large enough effect in the repeat runs; inconclusive = weak or mixed curves; inactive = no such curve, though single readings can be large; an effect the other way counts as inactive or inconclusive.

One assay can be described thus: qHTS assay for small molecule disruptors of the mitochondrial membrane potential (AID 720635). Also: potency is read from the fitted curve at half-maximal effect. The conditions noted are these: HepG2 mitochondrial membrane potential, Mito-MPS dye ratio; series mostly up to 83.2 µM. A digest of the protocol:
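HepG2 cells exposed to compound 1 hr at 37C, then Mito-MPS dye 30 min. Ratio read of aggregate (540/590 nm) versus monomer (490/535 nm) fluorescence.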
(In qHTS, concentration-response curves come from the screen itself.)
Consider `CCCCCC1C(=O)CCC1CC(=O)OC` (stereo unspecified), for which the Potency entry was “inactive”.
Same read-out and setting: the same measure for `O=Cc1ccccc1C=O`: 21.1 µM (active) and 30.6 µM (active); for `OCCNCCO`: “inactive”; for `Nc1ccc2c(c1)C(=O)c1ccccc1C2=O`: 268 nM (active) and 386 nM (active).
Same read-out and setting: the same measure for `C=C[C@@]1(C)CC(=O)[C@]2(O)[C@@]3(C)[C@@H](O)CCC(C)(C)[C@@H]3[C@H](O)[C@H](OC(C)=O)[C@@]2(C)O1`: 26.6 µM (active); for `Cc1ccc(C)c(O)c1`: “inactive”.
Still for that read-out and setting: the same measure for `COc1cc([C@H]2Oc3cc([C@H]4Oc5cc(O)cc(O)c5C(=O)[C@@H]4O)ccc3O[C@@H]2CO)ccc1O`: 29.8 µM (active) and 21.6 µM (active); for `C=CC(C)(O)CCC=C(C)C` (stereo unspecified): “inactive”.
For `Cc1ccc(C(C)(C)C)cc1`, the Potency result is “inactive”.
The same measure, in the same setting: the same measure for `O=C(O)c1ccc(O)cc1`: “inactive”; for `FC(F)(F)C(Cl)Br` (stereo unspecified): “inactive”.
For the compound `NCCOCCO`, the Potency result was “inactive”.
Still for that read-out and setting: the same measure for `CN(C)/N=N/c1nc[nH]c1C(N)=O`: “inactive”; for `CC1(C)C(C=C(Cl)Cl)C1C(=O)OCc1cccc(Oc2ccccc2)c1` (stereo unspecified): 30.6 µM (active); for `CC(=O)Oc1ccc(C(c2ccc(OC(C)=O)cc2)c2ccccn2)cc1`: 6.68 µM (active) and 21.6 µM (active).

Another assay can be described thus: qHTS assay to test for compound auto fluorescence at 590 nm (red) in HepG2 cells (AID 720674). The conditions noted are these: HepG2 autofluorescence, red 540/590 nm, 1 h; series mostly up to 91.3 µM. A digest of the protocol: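 Fluorescence at 590 nm emission following 540 nm excitation was recorded from HepG2 wells one hour after compound transfer, with DMSO-only wells as vehicle and Rose Bengal sodium equivalency as the scale.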
For `CCCCCCC(C)O` (stereo unspecified), the Potency result was “inactive”.
On to `C1COCCN1`, for which the Potency result is “inactive”.
On to `CCCCCC1C(=O)CCC1CC(=O)OC` (stereo unspecified), for which the Potency entry was “inactive”.
Regarding `O=Cc1ccccc1C=O`, the Potency result is “inactive”.
Consider `OCCNCCO`, for which the Potency result was “inactive”.
Still for that read-out and setting: the same measure for `CN(C)CCCN1c2ccccc2Sc2ccc(Cl)cc21`: “inactive”.
On the same count and under the same terms, the same measure for `OC[C@H]1O[C@@H]2O[C@H]3[C@H](O)[C@@H](O)[C@@H](O[C@H]4[C@H](O)[C@@H](O)[C@@H](O[C@H]5[C@H](O)[C@@H](O)[C@@H](O[C@H]6[C@H](O)[C@@H](O)[C@@H](O[C@H]7[C@H](O)[C@@H](O)[C@@H](O[C@H]1[C@H](O)[C@H]2O)O[C@@H]7CO)O[C@@H]6CO)O[C@@H]5CO)O[C@@H]4CO)O[C@@H]3CO`: “inactive”.
Same read-out and setting: the same measure for `Nc1ccc2c(c1)C(=O)c1ccccc1C2=O`: “inactive”.
As for `O=C(O)CCCCCCCCCCCC(=O)O`, the Potency entry was “inactive”.
On the same count and under the same terms, the same measure for `O=C(O)COCCN1CCN(C(c2ccccc2)c2ccc(Cl)cc2)CC1` (stereo unspecified): “inactive”.
Still for that read-out and setting: the same measure for `COc1ccc(-c2coc3cc(O)cc(O)c3c2=O)cc1`: “inactive”; for `CC(=O)Oc1c(C)c(C)c2c(c1C)CC[C@@](C)(CCC[C@H](C)CCC[C@H](C)CCCC(C)C)O2`: “inactive”.
On the same count and under the same terms, the same measure for `C=C[C@@]1(C)CC(=O)[C@]2(O)[C@@]3(C)[C@@H](O)CCC(C)(C)[C@@H]3[C@H](O)[C@H](OC(C)=O)[C@@]2(C)O1`: “inactive”; for `C1CN(SSN2CCOCC2)CCO1`: “inactive”; for `CCC(=O)O[C@H]1[C@H](O[C@@H]2[C@@H](C)[C@H](O[C@H]3C[C@@](C)(OC)[C@@H](O)[C@H](C)O3)[C@@H](C)C(=O)O[C@H](CC)[C@@](C)(O)[C@H](O)[C@@H](C)C(=O)[C@H](C)C[C@@]2(C)O)O[C@H](C)C[C@@H]1N(C)C`: “inactive”.
For `IC(I)I`, the Potency entry was “inactive”.
Still for that read-out and setting: the same measure for `CC1(C)NC(=O)N(c2ccc([N+](=O)[O-])c(C(F)(F)F)c2)C1=O`: “inactive”; for `CN1CCOCC1`: “inactive”.
With `CC(=O)O[C@]1(C(C)=O)CC[C@H]2[C@@H]3C=C(C)C4=CC(=O)CC[C@]4(C)[C@H]3CC[C@@]21C`, the Potency entry was “inactive”.
As to `O=[Se](O)O`, the Potency result is “inactive”.
The same measure, in the same setting: the same measure for `C=C[Si](OCCOC)(OCCOC)OCCOC`: “inactive”; for `Cc1ccc(C)c(O)c1`: “inactive”; for `COc1cc([C@H]2Oc3cc([C@H]4Oc5cc(O)cc(O)c5C(=O)[C@@H]4O)ccc3O[C@@H]2CO)ccc1O`: “inactive”.
For `C=CC(C)(O)CCC=C(C)C` (stereo unspecified), the Potency entry was “inactive”.
On the same count and under the same terms, the same measure for `Cc1ccc(C(C)(C)C)cc1`: “inactive”; for `Clc1ccc(Sc2cc(Cl)c(Cl)cc2Cl)cc1`: “inactive”; for `O=C(O)c1ccc(O)cc1`: “inactive”.
Take `Cc1ccc(S(=O)(=O)NCl)cc1`: the Potency entry was “inactive”.
Consider `CN(Cc1cnc2nc(N)nc(N)c2n1)c1ccc(C(=O)N[C@@H](CCC(=O)O)C(=O)O)cc1`, for which the Potency result is “inactive”.
Consider `O=C(O)c1cc(=O)[nH]c(=O)[nH]1`, for which the Potency entry was “inactive”.
Consider `CC[C@]12CCCN3CCc4c(n(c5ccccc45)[C@@](O)(C(=O)OC)C1)[C@@H]32`, for which the Potency result was “inactive”.
On the same count and under the same terms, the same measure for `FC(F)(F)C(Cl)Br` (stereo unspecified): “inactive”.
The same measure, in the same setting: the same measure for `NCCOCCO`: “inactive”.
On the same count and under the same terms, the same measure for `CN(C)/N=N/c1nc[nH]c1C(N)=O`: “inactive”.
As to `CC1(C)C(C=C(Cl)Cl)C1C(=O)OCc1cccc(Oc2ccccc2)c1` (stereo unspecified), the Potency result is “inactive”.
Same read-out and setting: the same measure for `Cc1cccc(Nc2ccccc2C(=O)O)c1C`: “inactive”.
Same read-out and setting: the same measure for `NCCN`: “inactive”; for `[O-]/[N+](=N\O)c1ccccc1`: “inactive”.
Same read-out and setting: the same measure for `CC(=O)Oc1ccc(C(c2ccc(OC(C)=O)cc2)c2ccccn2)cc1`: “inactive”.

A short description of a further assay: qHTS assay to test for compound auto fluorescence at 535 nm (green) in HepG2 cells (AID 720675). To be noted: green autofluorescence 485/535 nm, 1 h; series mostly up to 91.3 µM.
With `CCCCCCC(C)O` (stereo unspecified), the Potency result was “inactive”.
On the same count and under the same terms, the same measure for `C1COCCN1`: “inactive”.
Still for that read-out and setting: the same measure for `CCCCCC1C(=O)CCC1CC(=O)OC` (stereo unspecified): “inactive”; for `O=Cc1ccccc1C=O`: “inactive”.
Still for that read-out and setting: the same measure for `OCCNCCO`: “inactive”; for `CN(C)CCCN1c2ccccc2Sc2ccc(Cl)cc21`: “inactive”; for `OC[C@H]1O[C@@H]2O[C@H]3[C@H](O)[C@@H](O)[C@@H](O[C@H]4[C@H](O)[C@@H](O)[C@@H](O[C@H]5[C@H](O)[C@@H](O)[C@@H](O[C@H]6[C@H](O)[C@@H](O)[C@@H](O[C@H]7[C@H](O)[C@@H](O)[C@@H](O[C@H]1[C@H](O)[C@H]2O)O[C@@H]7CO)O[C@@H]6CO)O[C@@H]5CO)O[C@@H]4CO)O[C@@H]3CO`: “inactive”.
As to `Nc1ccc2c(c1)C(=O)c1ccccc1C2=O`, the Potency entry is “inactive”.
The same measure, in the same setting: the same measure for `O=C(O)CCCCCCCCCCCC(=O)O`: “inactive”; for `C1CN(SSN2CCOCC2)CCO1`: “inactive”.
Still for that read-out and setting: the same measure for `CC1(C)NC(=O)N(c2ccc([N+](=O)[O-])c(C(F)(F)F)c2)C1=O`: “inactive”.
With `CN1CCOCC1`, the Potency entry is “inactive”.
On the same count and under the same terms, the same measure for `CC(=O)O[C@]1(C(C)=O)CC[C@H]2[C@@H]3C=C(C)C4=CC(=O)CC[C@]4(C)[C@H]3CC[C@@]21C`: “inactive”; for `O=[Se](O)O`: “inactive”; for `Cc1ccc(C)c(O)c1`: “inactive”.
The same measure, in the same setting: the same measure for `COc1cc([C@H]2Oc3cc([C@H]4Oc5cc(O)cc(O)c5C(=O)[C@@H]4O)ccc3O[C@@H]2CO)ccc1O`: “inactive”.
On the same count and under the same terms, the same measure for `C=CC(C)(O)CCC=C(C)C` (stereo unspecified): “inactive”; for `O=C(O)c1ccc(O)cc1`: “inactive”.
With `Cc1ccc(S(=O)(=O)NCl)cc1`, the Potency result was “inactive”.
On to `CC[C@]12CCCN3CCc4c(n(c5ccccc45)[C@@](O)(C(=O)OC)C1)[C@@H]32`, for which the Potency result is “inactive”.
Same read-out and setting: the same measure for `FC(F)(F)C(Cl)Br` (stereo unspecified): “inactive”; for `NCCOCCO`: “inactive”; for `CN(C)/N=N/c1nc[nH]c1C(N)=O`: “inactive”.
With `CC1(C)C(C=C(Cl)Cl)C1C(=O)OCc1cccc(Oc2ccccc2)c1` (stereo unspecified), the Potency result was “inactive”.
Same read-out and setting: the same measure for `NCCN`: “inactive”; for `[O-]/[N+](=N\O)c1ccccc1`: “inactive”.
Same read-out and setting: the same measure for `CC(=O)Oc1ccc(C(c2ccc(OC(C)=O)cc2)c2ccccn2)cc1`: “inactive”.
